Data from ChEMBL document CHEMBL1961873, “Compounds: GSK PKIS; Assays: Nanosyn kinase panel” (2012).

Columns and labels:
[1] = target: T1, Aurora kinase A (Homo sapiens) (UniProt O14965); details: at 1 µM;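 further: values are mean percent inhibition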
T1 sequence (whole entry): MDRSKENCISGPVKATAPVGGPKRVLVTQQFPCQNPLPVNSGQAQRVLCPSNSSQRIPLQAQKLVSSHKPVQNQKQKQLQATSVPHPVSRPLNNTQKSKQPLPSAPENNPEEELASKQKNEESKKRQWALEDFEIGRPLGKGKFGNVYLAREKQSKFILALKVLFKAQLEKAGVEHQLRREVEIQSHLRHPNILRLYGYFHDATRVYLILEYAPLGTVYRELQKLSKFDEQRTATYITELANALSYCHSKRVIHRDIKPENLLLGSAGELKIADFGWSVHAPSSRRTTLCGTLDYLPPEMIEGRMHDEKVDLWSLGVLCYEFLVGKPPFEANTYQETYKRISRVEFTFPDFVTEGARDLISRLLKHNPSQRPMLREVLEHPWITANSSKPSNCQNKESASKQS

[2] = target: Aurora kinase B (Homo sapiens) (UniProt Q96GD4); details: at 0.1 µM
Aurora kinase B (Homo sapiens), sequence (Q96GD4 whole entry): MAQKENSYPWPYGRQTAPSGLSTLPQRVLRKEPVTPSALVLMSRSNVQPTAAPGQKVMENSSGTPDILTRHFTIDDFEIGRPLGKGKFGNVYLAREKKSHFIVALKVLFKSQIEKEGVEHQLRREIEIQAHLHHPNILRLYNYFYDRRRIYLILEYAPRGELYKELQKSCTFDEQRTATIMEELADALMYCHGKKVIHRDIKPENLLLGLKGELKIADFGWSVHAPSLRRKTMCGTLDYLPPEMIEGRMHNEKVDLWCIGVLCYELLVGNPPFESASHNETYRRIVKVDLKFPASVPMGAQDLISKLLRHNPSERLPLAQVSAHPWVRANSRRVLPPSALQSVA

[3] = target: Aurora kinase B (Homo sapiens) (UniProt Q96GD4); details: at 1 µM
[4] = target: T2, Aurora kinase C (Homo sapiens) (UniProt Q9UQB9); details: at 0.1 µM
T2 sequence (whole entry): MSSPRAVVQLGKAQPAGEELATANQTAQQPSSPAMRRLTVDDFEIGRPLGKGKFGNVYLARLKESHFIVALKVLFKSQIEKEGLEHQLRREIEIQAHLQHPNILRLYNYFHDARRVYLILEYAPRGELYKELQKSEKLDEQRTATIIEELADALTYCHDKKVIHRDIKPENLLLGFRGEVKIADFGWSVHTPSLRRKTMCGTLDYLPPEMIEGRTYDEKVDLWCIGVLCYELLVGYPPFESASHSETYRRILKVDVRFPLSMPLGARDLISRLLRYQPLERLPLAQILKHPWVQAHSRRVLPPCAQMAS

[5] = target: T2, Aurora kinase C (Homo sapiens); details: at 1 µM
[6] = target: Serine/threonine-protein kinase 10 (Homo sapiens) (UniProt O94804); details: at 0.1 µM
Serine/threonine-protein kinase 10 (Homo sapiens), sequence (O94804 whole entry, looked up): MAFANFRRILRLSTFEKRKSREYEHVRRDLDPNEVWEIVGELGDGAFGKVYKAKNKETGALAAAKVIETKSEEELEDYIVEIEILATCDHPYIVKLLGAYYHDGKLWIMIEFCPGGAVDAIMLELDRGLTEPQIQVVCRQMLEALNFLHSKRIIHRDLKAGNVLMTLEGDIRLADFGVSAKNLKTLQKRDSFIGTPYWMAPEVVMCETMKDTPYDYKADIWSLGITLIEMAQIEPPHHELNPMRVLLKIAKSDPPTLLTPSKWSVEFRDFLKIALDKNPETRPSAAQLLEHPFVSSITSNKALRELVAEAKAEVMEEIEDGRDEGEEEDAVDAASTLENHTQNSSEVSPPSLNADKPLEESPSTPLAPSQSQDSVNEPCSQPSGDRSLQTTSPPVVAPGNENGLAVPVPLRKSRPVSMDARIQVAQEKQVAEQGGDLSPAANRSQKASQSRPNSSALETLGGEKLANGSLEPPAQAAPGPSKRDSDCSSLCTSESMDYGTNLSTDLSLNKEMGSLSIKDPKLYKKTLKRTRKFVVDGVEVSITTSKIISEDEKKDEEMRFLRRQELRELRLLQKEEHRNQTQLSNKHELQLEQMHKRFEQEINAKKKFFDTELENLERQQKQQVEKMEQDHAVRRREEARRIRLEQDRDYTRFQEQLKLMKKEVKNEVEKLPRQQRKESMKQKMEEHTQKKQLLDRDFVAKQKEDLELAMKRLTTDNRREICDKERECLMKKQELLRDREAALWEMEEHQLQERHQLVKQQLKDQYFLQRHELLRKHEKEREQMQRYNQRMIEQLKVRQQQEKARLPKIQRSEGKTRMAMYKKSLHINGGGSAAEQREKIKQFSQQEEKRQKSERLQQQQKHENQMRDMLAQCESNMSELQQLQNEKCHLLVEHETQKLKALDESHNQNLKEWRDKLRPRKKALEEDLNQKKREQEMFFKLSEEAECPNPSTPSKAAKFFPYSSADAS

[7] = target: Serine/threonine-protein kinase 10 (Homo sapiens) (UniProt O94804); details: at 1 µM
[8] = target: T3, Mitogen-activated protein kinase kinase kinase kinase 2 (Homo sapiens) (UniProt Q12851); details: at 0.1 µM
T3 sequence (whole entry): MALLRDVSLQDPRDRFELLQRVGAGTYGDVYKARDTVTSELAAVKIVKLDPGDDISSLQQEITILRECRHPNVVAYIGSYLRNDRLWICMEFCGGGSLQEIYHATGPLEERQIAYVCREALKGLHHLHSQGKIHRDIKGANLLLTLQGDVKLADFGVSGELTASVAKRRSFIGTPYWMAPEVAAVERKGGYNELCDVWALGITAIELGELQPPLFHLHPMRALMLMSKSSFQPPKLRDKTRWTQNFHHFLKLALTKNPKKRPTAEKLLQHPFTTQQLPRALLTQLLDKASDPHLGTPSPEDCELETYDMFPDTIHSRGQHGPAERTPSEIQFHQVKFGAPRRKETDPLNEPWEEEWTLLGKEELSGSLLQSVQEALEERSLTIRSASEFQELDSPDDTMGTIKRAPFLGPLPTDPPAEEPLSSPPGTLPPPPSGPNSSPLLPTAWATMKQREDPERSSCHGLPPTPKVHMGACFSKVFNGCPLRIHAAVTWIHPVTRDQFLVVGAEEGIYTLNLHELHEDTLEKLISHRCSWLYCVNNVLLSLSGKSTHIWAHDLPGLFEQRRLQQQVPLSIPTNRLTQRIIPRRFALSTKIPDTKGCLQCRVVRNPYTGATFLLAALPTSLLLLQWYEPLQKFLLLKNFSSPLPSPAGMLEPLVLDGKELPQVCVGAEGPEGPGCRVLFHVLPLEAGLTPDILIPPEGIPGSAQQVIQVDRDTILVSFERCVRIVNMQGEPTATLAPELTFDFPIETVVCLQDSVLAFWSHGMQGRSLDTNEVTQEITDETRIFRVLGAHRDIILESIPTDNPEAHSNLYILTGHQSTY

[9] = target: T3, Mitogen-activated protein kinase kinase kinase kinase 2 (Homo sapiens); details: at 1 µM
[10] = target: Mitogen-activated protein kinase kinase kinase kinase 4 (Homo sapiens) (UniProt O95819); details: at 0.1 µM
Mitogen-activated protein kinase kinase kinase kinase 4 (Homo sapiens), sequence (O95819 2-1239 limits assumed): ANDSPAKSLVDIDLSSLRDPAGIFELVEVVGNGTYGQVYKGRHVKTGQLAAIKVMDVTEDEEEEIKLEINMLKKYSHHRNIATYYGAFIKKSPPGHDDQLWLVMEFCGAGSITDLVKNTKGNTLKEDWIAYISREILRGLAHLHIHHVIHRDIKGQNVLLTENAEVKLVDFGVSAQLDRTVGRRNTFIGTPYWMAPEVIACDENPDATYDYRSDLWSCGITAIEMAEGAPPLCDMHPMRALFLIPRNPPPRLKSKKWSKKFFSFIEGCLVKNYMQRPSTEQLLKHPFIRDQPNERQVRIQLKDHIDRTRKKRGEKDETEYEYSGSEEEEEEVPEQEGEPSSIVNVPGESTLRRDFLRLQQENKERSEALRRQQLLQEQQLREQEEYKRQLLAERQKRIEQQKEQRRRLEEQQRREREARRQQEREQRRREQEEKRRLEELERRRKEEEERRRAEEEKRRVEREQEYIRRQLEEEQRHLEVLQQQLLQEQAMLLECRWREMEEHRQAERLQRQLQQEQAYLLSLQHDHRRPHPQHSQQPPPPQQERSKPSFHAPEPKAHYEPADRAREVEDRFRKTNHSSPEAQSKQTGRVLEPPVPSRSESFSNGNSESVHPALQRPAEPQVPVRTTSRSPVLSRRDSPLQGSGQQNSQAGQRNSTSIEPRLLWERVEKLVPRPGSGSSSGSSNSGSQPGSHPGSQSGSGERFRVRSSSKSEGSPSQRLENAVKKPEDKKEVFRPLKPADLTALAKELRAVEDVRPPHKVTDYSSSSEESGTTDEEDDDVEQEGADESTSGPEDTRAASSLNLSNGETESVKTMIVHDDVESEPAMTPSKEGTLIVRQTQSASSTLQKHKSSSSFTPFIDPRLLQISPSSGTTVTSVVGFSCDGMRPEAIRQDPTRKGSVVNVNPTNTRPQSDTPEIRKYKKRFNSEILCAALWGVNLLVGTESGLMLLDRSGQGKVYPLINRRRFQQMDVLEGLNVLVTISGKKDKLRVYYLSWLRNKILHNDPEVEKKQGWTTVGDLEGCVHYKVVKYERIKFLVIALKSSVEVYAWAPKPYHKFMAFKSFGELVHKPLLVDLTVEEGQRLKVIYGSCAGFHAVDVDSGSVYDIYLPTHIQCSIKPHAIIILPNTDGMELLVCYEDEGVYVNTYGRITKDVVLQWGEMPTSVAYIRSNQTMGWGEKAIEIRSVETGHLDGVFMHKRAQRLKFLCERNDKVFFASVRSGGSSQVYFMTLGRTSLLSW

Row | Compound | inhibition [1] | inhibition [2] | inhibition [3] | inhibition [4] | inhibition [5] | inhibition [6] | inhibition [7] | inhibition [8] | inhibition [9] | inhibition [10]
1 | COc1cc(N2CCN(C(C)C)CC2)ccc1Nc1nc(Nc2ccc(F)cc2C(N)=O)c2cc[nH]c2n1 | 4.58% | 2.99% | 2.23% | 0.8% | 2.67% | 3.31% | 11.8% | 4.5% | 31.1% | 18.1%
2 | COC(=O)c1sc(-n2cnc3cc(OC)c(OC)cc32)cc1OCc1ccccc1C(F)(F)F | 32.2% | 13.9% | 54.5% | 5.23% | 54.9% | 6.81% | 21.6% | -0.16% | 3.42% | 6.34%
3 | COC(=O)Nc1nc2ccc(Oc3ccc(NC(=O)Nc4cccc(Cl)c4)cc3)cc2[nH]1 | 0.65% | 16% | 22.7% | 16.6% | 35.3% | 14.1% | 27.1% | 0.77% | 7.45% | 0.19%
4 | CC(=O)Nc1cccc(C#Cc2cncnc2Nc2ccc(OCc3cccc(F)c3)c(Cl)c2)c1 | 8.44% | 1.68% | 5.28% | 2.09% | 15.3% | 2.85% | 4.01% | 0.88% | 1.54% | 2.7%
5 | CCN1CCC(CC(=O)Nc2n[nH]c3nnc(-c4cccc(F)c4F)cc23)CC1 | 2.34% | 0.22% | 4.4% | 1.43% | 4.58% | 3.88% | 4.08% | 0.29% | 5.3% | 2.42%
6 | CCn1cc(-c2ccnc3[nH]ccc23)c(-c2cccc(NC(=O)Nc3ccc(OCc4ccccc4)cc3)c2)n1 | 7.41% | 2.62% | 14.1% | 0.13% | 19.5% | 2.56% | 7.07% | 0.73% | 10.4% | 1.57%
7 | O=C(O[C@H]1CN[C@H](C#Cc2cc3ncnc(Nc4ccc(Cc5ccccc5)cc4)c3s2)C1)N1CCOCC1 | 1.29% | 1.27% | 2.04% | -0.18% | 5.53% | 3.08% | 7.29% | 0.39% | 0.86% | -0.42%
8 | Cc1ccc2c(-c3ccnc(Nc4ccccc4)n3)c(-c3ccc(F)cc3)nn2n1 | 16.4% | -4.16% | 12.9% | 2.67% | 25.2% | 7.71% | 22.8% | 0.67% | 3.98% | 12.3%
9 | Fc1cccc(COc2ccc(Nc3ncnc4sc(-c5ccco5)cc34)cc2Cl)c1 | 3.83% | 3.38% | 6.89% | 5.96% | 7.59% | 9.25% | 15% | 1.99% | 3.87% | 3.43%
10 | CNC(=O)c1cc(-c2ccc(F)cc2)cc(-c2ccc(S(=O)(=O)N3CCCC3)cc2)c1N | 0.86% | 2.91% | 3.09% | -0.67% | 1.97% | 2.49% | 4.92% | 1% | 0.67% | 3.33%
11 | COc1ccc(-c2nn3ncccc3c2-c2ccnc(Nc3ccc4c(c3)OCCO4)n2)cc1 | 63.2% | 3.61% | 17.4% | 6.73% | 46.8% | 11.2% | 55.1% | 0.69% | 4.16% | 0.61%
12 | N#Cc1c(NC(=O)c2ccc(F)cc2)sc2c1CCCC2 | 0.18% | 2.3% | 1.27% | 0.83% | -4.93% | 3.11% | 6.81% | 0.12% | 1.05% | 1.93%
13 | CC(C)COC(=O)c1ccc2c(c1)/C(=C/Nc1ccc(S(N)(=O)=O)cc1)C(=O)N2 | 61% | 6.97% | 48% | 4.05% | 82.9% | -1.08% | 12.6% | 2.95% | 14.3% | 14.5%
14 | COc1cc(Nc2nccc(Nc3ccc4c(C)n[nH]c4c3)n2)cc(OC)c1OC | 66.5% | 5.08% | 24.2% | 7.34% | 79.7% | 26.1% | 77.6% | 3.12% | 7.42% | 2.17%
15 | CC(=O)NCc1cccc(C#Cc2cncnc2Nc2ccc(OCc3cccc(F)c3)c(Cl)c2)c1 | 5.66% | 1.99% | 6.3% | 1% | -2.37% | 0.67% | 8.18% | 0.67% | 3.21% | 2.6%
16 | COc1cc(/C=N/Nc2ncnc3[nH]ncc23)ccc1O | 55.1% | 9.45% | 42.1% | 6.8% | 66% | 5.88% | 19.5% | 1.7% | 9.66% | 7.81%
17 | COc1cccc(-n2ncc3c(N/N=C/c4ccc(F)cc4)ncnc32)c1 | 18.5% | 4.02% | 12.9% | 2.64% | 3.29% | 6.75% | 10.9% | 0.43% | 0.63% | 5.23%
